These results are taken from PMC7862700, “An all-to-all approach to the identification of sequence-specific readers for epigenetic DNA modifications on cytosine”.

Experiment in all cases: DAPPL (digital affinity profiling via proximity ligation, sequencing); 10 mM Tris-HCl pH 7.5, 50 mM NaCl, 1 mM DTT, 4% glycerol, room temperature, 30 min; GST-TFs on glutathione beads, 16-mer random dsDNA library, 0.1% formaldehyde crosslink after washing; high values mean tight binding
One assay has as its target T1, FEV (Homo sapiens, UniProt Q99581 1-238).
T1 sequence: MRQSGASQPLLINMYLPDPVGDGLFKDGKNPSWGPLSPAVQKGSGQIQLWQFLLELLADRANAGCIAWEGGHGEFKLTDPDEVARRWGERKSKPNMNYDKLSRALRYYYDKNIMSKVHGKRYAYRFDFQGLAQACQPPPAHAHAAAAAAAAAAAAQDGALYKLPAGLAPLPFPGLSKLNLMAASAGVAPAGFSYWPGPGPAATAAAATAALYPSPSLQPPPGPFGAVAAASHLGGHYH
The following applies: protein: recombinant; tags: N-terminal GST; dsDNA, one strand shown. In short, it runs like this:
(§1)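 Human transcription factors fused to GST were expressed in yeast, captured on glutathione beads, given DNA barcodes and pooled with a GST-only negative control. Pools were incubated with 200 nmole of a 16-mer random double-stranded DNA library in Tris/NaCl/DTT/glycerol buffer at room temperature for 30 min. They were then washed, crosslinked with 0.1% formaldehyde, proximity-ligated (BsaI/T4 ligase, 1 h, 37 °C), PCR-amplified and sequenced on an Illumina NextSeq500. Binding signal is each 6-mer's read frequency for a factor divided by its frequency for the GST control.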

A further assay concerns the target ETV5 (Homo sapiens, UniProt P41161 1-510). The following applies: protein: recombinant; tags: N-terminal GST; dsDNA, one strand shown. The method, boiled down:
as §1

The target of a further assay is HSF1 (Homo sapiens, UniProt Q00613 1-529). The following applies: protein: recombinant; tags: N-terminal GST; chain copies: 3; dsDNA, one strand shown. The method, boiled down: as §1
Another assay addresses T2, SPIC (Homo sapiens, UniProt Q8N5J4 1-248).
T2 sequence: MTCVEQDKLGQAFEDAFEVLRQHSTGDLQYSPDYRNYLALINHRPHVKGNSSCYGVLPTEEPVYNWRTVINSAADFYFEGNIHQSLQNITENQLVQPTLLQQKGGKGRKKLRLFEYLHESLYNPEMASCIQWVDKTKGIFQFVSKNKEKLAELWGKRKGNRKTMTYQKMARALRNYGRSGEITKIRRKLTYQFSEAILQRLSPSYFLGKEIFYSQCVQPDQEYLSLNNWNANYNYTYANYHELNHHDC
The following applies: protein: recombinant; tags: N-terminal GST; dsDNA, one strand shown. In short, it runs like this:
as §1

A further assay addresses ELF4 (Homo sapiens, UniProt Q99607 1-663). The following applies: protein: recombinant; tags: N-terminal GST; dsDNA, one strand shown. In short, it runs like this: as §1
The target in another assay is T3, ELK4 (Homo sapiens, UniProt P28324-2 1-405).
T3 sequence: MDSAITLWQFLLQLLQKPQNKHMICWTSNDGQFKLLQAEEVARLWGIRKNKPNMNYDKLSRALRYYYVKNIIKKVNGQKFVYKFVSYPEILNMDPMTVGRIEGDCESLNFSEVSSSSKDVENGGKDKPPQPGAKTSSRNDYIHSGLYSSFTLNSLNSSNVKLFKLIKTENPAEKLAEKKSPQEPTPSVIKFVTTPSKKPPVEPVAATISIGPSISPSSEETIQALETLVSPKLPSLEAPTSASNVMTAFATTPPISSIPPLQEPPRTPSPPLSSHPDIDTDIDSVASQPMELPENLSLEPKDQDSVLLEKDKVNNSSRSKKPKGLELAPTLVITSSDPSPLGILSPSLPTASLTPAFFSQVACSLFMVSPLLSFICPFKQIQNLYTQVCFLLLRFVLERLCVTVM
The following applies: protein: recombinant; tags: N-terminal GST; dsDNA, one strand shown. The method, boiled down:
as §1

The target of the next assay is T4, ETV2 (Homo sapiens, UniProt O00321 1-342).
T4 sequence: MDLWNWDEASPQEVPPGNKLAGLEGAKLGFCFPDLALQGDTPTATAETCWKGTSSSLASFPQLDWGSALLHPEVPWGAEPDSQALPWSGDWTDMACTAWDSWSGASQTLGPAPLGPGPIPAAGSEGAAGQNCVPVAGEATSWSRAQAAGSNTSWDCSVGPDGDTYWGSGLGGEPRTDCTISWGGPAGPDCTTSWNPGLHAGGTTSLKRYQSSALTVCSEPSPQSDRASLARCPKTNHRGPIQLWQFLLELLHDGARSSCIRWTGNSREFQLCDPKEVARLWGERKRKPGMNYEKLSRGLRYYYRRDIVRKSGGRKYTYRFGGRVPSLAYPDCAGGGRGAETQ
The following applies: protein: recombinant; tags: N-terminal GST; dsDNA, one strand shown. In short, it runs like this: as §1

The target of a further assay is T5, ELF3 (Homo sapiens, UniProt P78545 1-371).
T5 sequence: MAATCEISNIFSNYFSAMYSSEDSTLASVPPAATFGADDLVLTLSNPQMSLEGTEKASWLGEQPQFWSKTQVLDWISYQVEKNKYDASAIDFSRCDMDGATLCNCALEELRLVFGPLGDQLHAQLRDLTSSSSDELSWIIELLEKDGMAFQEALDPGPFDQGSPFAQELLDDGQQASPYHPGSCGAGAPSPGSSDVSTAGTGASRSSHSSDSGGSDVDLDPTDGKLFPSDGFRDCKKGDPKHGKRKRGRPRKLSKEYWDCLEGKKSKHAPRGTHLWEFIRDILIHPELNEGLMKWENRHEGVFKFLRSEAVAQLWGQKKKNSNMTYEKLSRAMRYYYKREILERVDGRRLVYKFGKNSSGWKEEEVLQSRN
The following applies: protein: recombinant; tags: N-terminal GST; dsDNA, one strand shown. In short, it runs like this: as §1

The next assay deals with CRX (Homo sapiens, UniProt O43186 1-299). The following applies: protein: recombinant; tags: N-terminal GST; dsDNA, one strand shown. The method, boiled down: as §1
A further assay has as its target ETV1 (Homo sapiens, UniProt P50549 1-477). The following applies: protein: recombinant; tags: N-terminal GST; dsDNA, one strand shown. In short, it runs like this: as §1
The target in the next assay is T6, ERF (Homo sapiens, UniProt P50548 1-548).
T6 sequence: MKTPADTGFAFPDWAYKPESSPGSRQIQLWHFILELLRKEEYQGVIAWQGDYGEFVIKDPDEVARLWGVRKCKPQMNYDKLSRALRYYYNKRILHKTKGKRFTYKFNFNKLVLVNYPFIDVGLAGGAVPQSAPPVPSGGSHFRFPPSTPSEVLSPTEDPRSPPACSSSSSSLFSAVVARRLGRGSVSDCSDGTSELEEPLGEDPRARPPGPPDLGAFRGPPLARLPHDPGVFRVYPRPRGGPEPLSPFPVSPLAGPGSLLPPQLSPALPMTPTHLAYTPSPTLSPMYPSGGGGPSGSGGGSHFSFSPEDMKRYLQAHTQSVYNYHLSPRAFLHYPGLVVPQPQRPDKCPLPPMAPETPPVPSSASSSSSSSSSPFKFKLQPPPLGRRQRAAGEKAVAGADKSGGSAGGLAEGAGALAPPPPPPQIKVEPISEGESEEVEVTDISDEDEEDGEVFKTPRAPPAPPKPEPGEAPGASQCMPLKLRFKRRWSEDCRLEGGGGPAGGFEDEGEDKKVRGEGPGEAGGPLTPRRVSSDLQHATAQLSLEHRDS
The following applies: protein: recombinant; tags: N-terminal GST; dsDNA, one strand shown. The method, boiled down:
as §1

The target of a further assay is T7, ETV3L (Homo sapiens, UniProt Q6ZN32 1-361).
T7 sequence: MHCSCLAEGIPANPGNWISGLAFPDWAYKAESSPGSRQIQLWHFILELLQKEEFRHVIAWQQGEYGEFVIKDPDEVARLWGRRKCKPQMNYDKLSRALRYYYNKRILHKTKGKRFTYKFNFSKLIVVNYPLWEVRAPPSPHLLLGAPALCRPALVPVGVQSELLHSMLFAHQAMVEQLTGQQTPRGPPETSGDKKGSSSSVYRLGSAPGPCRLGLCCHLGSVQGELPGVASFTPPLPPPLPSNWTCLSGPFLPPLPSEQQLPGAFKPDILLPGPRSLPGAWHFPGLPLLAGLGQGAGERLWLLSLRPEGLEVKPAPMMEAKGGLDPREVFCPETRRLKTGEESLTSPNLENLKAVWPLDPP
The following applies: protein: recombinant; tags: N-terminal GST; dsDNA, one strand shown. In short, it runs like this: as §1

A further assay concerns the target T8, ETS2 (Homo sapiens, UniProt P15036 1-469).
T8 sequence: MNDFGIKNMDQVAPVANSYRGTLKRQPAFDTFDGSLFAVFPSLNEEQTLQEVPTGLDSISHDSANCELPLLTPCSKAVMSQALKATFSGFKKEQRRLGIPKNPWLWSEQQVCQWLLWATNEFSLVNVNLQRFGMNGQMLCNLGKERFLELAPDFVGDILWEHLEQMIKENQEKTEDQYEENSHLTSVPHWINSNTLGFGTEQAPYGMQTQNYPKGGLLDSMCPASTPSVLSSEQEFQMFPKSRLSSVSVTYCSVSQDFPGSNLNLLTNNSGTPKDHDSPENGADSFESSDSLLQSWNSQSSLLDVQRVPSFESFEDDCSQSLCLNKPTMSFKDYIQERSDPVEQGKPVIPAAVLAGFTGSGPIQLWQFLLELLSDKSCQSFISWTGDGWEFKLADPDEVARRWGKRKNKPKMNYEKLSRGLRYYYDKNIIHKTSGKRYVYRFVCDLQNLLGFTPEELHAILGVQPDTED
The following applies: protein: recombinant; tags: N-terminal GST; dsDNA, one strand shown. In short, it runs like this:
as §1

The target in a further assay is T9, SPDEF (Homo sapiens, UniProt O95238 1-335).
T9 sequence: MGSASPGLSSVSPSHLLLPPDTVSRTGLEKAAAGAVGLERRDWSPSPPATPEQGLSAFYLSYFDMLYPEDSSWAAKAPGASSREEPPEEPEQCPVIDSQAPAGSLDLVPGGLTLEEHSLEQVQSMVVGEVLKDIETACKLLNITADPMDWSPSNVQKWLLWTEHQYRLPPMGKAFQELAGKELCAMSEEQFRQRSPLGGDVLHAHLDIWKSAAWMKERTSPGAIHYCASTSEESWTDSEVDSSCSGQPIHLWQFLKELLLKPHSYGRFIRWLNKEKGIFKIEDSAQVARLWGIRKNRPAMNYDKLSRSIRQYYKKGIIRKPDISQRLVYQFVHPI
The following applies: protein: recombinant; tags: N-terminal GST; dsDNA, one strand shown. The method, boiled down:
as §1

The target in the next assay is T10, ETV7 (Homo sapiens, UniProt Q9Y603 1-341).
T10 sequence: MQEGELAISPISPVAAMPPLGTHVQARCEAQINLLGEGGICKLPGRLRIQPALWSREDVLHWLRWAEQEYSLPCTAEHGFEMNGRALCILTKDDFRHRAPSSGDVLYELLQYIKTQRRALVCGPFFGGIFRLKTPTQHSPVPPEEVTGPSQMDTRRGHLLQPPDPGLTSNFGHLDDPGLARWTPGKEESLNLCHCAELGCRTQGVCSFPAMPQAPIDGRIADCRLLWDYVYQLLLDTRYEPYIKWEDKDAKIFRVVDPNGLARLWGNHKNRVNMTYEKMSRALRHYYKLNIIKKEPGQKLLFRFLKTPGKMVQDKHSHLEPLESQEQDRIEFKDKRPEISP
The following applies: protein: recombinant; tags: N-terminal GST; dsDNA, one strand shown. In short, it runs like this: as §1

The next assay deals with T11, ELF5 (Homo sapiens, UniProt Q9UKW6-2 1-255).
T11 sequence: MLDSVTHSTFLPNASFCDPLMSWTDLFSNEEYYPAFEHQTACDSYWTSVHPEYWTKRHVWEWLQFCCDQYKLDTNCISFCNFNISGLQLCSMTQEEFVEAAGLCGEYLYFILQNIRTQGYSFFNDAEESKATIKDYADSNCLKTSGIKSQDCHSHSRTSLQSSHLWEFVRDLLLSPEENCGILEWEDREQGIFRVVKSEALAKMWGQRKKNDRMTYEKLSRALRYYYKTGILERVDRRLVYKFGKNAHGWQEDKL
The following applies: protein: recombinant; tags: N-terminal GST; dsDNA, one strand shown. The method, boiled down:
as §1

A further assay addresses T12, ETV3 (Homo sapiens, UniProt P41162-2 1-143).
T12 sequence: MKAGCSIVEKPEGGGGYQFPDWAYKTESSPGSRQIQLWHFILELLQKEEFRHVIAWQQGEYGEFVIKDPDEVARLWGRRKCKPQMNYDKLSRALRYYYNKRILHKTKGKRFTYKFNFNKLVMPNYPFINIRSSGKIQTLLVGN
The following applies: protein: recombinant; tags: N-terminal GST; dsDNA, one strand shown. The method, boiled down:
as §1

The target in a further assay is ETV6 (Homo sapiens, UniProt P41212 1-452). The following applies: protein: recombinant; tags: N-terminal GST; dsDNA, one strand shown. The method, boiled down:
as §1

Sequence of ELF4 (Q99607 whole entry): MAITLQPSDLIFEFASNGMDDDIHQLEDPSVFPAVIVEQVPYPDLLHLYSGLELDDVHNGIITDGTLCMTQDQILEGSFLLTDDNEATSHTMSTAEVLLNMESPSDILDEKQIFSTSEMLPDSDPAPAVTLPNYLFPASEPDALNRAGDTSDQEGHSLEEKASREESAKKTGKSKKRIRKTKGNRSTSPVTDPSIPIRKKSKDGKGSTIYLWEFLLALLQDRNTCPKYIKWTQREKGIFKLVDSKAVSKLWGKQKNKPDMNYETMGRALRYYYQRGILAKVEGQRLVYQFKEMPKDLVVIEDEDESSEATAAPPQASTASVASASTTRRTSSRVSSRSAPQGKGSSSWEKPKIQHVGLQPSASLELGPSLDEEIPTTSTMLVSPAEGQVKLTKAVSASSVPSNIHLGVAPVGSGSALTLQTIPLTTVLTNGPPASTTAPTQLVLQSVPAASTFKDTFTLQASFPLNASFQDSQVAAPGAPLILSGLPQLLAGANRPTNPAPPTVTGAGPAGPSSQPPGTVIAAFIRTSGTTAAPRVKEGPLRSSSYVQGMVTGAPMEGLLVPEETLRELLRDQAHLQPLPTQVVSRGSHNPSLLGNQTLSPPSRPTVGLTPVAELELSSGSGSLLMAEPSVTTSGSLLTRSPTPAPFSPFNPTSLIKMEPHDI
Sequence of ETV6 (P41212 whole entry): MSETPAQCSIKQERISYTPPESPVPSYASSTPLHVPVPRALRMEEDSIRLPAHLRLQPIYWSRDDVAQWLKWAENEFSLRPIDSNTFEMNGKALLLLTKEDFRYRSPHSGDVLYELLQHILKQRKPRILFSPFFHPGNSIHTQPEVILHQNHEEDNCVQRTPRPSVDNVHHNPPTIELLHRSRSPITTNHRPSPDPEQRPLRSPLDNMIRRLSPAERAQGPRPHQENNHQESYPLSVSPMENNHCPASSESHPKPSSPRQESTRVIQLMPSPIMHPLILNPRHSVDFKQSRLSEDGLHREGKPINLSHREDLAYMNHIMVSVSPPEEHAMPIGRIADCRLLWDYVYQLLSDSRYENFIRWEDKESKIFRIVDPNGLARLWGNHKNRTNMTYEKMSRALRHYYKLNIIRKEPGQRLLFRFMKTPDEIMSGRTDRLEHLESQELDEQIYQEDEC
Sequence of ETV1 (P50549 whole entry): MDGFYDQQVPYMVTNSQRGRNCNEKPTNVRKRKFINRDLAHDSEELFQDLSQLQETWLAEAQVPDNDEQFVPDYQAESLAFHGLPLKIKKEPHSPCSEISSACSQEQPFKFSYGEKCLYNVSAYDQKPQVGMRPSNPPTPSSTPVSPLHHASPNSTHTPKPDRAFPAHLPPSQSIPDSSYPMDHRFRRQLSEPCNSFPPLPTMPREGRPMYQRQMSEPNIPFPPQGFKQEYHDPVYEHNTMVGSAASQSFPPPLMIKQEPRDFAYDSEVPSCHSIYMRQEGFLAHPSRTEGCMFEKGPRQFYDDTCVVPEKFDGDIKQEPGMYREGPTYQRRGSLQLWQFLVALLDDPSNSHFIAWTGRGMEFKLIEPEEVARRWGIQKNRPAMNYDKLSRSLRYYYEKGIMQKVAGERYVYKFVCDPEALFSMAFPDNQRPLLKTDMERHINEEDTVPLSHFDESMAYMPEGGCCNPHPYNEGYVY
Sequence of HSF1 (Q00613 whole entry): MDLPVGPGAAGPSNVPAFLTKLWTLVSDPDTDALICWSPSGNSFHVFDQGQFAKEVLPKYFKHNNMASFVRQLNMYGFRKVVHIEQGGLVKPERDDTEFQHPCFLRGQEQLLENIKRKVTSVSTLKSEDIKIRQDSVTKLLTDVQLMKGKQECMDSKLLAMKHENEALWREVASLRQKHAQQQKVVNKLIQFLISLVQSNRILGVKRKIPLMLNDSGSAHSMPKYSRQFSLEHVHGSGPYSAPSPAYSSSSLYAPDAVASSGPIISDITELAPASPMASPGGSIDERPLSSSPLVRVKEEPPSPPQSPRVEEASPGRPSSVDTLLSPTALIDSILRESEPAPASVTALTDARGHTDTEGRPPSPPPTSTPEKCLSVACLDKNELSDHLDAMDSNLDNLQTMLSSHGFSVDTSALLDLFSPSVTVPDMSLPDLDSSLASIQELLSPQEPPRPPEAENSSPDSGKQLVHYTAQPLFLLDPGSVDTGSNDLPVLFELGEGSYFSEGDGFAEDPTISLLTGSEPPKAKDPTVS
Sequence of CRX (O43186 whole entry): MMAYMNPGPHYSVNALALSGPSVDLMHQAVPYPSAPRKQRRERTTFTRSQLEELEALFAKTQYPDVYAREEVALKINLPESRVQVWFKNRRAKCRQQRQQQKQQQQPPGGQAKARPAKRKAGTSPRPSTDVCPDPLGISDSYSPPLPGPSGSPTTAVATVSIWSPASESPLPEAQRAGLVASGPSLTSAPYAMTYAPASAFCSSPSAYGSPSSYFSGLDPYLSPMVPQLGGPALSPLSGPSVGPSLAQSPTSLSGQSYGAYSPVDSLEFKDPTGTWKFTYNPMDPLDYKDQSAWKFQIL
Sequence of ETV5 (P41161 whole entry): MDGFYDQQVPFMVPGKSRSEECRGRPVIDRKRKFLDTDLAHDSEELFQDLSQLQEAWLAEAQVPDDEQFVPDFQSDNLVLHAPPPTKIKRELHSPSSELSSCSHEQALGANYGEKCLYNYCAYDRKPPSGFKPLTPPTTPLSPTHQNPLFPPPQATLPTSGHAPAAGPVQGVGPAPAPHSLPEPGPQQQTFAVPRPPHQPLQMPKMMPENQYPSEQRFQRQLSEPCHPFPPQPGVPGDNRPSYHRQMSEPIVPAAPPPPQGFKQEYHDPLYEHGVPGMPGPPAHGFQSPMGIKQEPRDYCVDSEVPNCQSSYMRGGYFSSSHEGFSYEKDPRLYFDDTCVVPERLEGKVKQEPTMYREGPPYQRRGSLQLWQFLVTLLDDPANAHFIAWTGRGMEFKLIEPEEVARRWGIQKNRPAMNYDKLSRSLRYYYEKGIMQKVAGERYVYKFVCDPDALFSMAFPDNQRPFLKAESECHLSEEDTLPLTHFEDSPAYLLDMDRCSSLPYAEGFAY

As for CTATAC, the binding signal with FEV is 1.3 fold enrichment (6-mer frequency, TF over GST control); with ETV5, 1.22 fold enrichment (6-mer frequency, TF over GST control); in the assay with HSF1 it was 1.14 fold enrichment (6-mer frequency, TF over GST control); with SPIC it was 1.21 fold enrichment (6-mer frequency, TF over GST control); with ELF4 it was 1.29 fold enrichment (6-mer frequency, TF over GST control); with ELK4, 1.07 fold enrichment (6-mer frequency, TF over GST control). Further, the binding signal was 1.4 fold enrichment (6-mer frequency, TF over GST control) in the assay with ETV2; 1.24 fold enrichment (6-mer frequency, TF over GST control) with ELF3; 1.19 fold enrichment (6-mer frequency, TF over GST control) with CRX; 1.29 fold enrichment (6-mer frequency, TF over GST control) in the assay with ETV1; 1.21 fold enrichment (6-mer frequency, TF over GST control) in the assay with ERF; 1.19 fold enrichment (6-mer frequency, TF over GST control) with ETV3L. For the same sequence, the binding signal with ETS2 was 1.28 fold enrichment (6-mer frequency, TF over GST control); with SPDEF, 1.39 fold enrichment (6-mer frequency, TF over GST control); in the assay with ETV7 it was 1.19 fold enrichment (6-mer frequency, TF over GST control); with ELF5, 1.26 fold enrichment (6-mer frequency, TF over GST control); in the assay with ETV3 it was 1.24 fold enrichment (6-mer frequency, TF over GST control); in the assay with ETV6 it was 1.28 fold enrichment (6-mer frequency, TF over GST control).
